PubChem BioAssay (NCI)
Compounds without any hit were thinned out: in the full panel of roughly 79,000, 15% have a hit. Rule as the data show it: active = growth inhibition above about 70%; inactive = the rest.

Experiments:
[1] = NCI Yeast Anticancer Drug Screen. Data for the rad50 strain (AID 155);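 also: 0% = growth of vehicle-only cultures of the same strain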; conditions: S. cerevisiae rad50 strain growth inhibition; at 50.0 µM; stronger effect = higher value
Procedure, shortened: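 Readout: growth inhibition relative to vehicle-treated cultures. Compound exposure was carried out in a genetically defined yeast strain deficient in DNA damage repair.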

[2] = NCI Yeast Anticancer Drug Screen. Data for the mec2-1 strain (AID 157); conditions: S. cerevisiae mec2-1 strain, at 50.0 µM, stronger effect = higher value
Procedure, shortened: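 Compounds were applied to mec2-1 yeast cells. Their growth was then compared with that of vehicle-treated cultures to give growth inhibition.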

[3] = NCI Yeast Anticancer Drug Screen. Data for the sgs1 mgt1 strain (AID 161);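 also: 0% = growth of cultures given vehicle only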; conditions: S. cerevisiae sgs1 mgt1 strain, at 50.0 µM, stronger effect = higher value
Procedure, shortened: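 This yeast growth screen uses a strain with defined DNA-repair lesions; compound-treated growth is compared with vehicle-treated growth.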

[4] = NCI Yeast Anticancer Drug Screen. Data for the cln2 rad14 strain (AID 165);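 also: 0% = growth equal to vehicle treated cultures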; conditions: S. cerevisiae cln2 rad14 strain, at 50.0 µM, stronger effect = higher value
Procedure, shortened: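 Strain: cln2 rad14 yeast, altered in cell cycle control and DNA damage repair. Read-out: growth inhibition vs vehicle.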

[5] = NCI Yeast Anticancer Drug Screen. Data for the bub3 strain (AID 167); conditions: S. cerevisiae bub3 mutant strain, at 50.0 µM, stronger effect = higher value
Procedure, shortened: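 Readout: yeast growth inhibition, expressed relative to vehicle-only wells. The test organism is a mutant strain from a panel with lesions in DNA repair or checkpoint genes.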

[6] = NCI Yeast Anticancer Drug Screen. Data for the mlh1 rad18 strain (AID 175); conditions: S. cerevisiae mlh1 rad18 strain growth inhibition; at 50.0 µM; stronger effect = higher value
Procedure, shortened: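 A repair-deficient yeast strain is exposed to test compound, and growth is scored relative to vehicle-treated controls.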

Measured: growth inhibition

CCC[As](=O)(O)CC[As](=O)(O)CCC
inactive: [1] 15.8% | [2] 34.2% | [3] 59.3% | [4] -3.05% | [5] 0.8% | [6] 14.4%

C/C(=N\NS(=O)(=O)c1ccc(C)cc1)C(CN(C)C)C(c1ccccc1)c1c(O)c2ccccc2oc1=O (centres undefined)
inactive: [1] 59.9% | [2] 42.2% | [3] 65.2% | [4] 52.9% | [5] 54.7% | [6] 51.9%

NC(=O)CCl
inactive: [1] 6% | [2] -0.8% | [3] -2.6% | [4] -1.45% | [5] 12.4% | [6] -12.9%

O=C(c1ccccc1)P(C(=O)c1ccccc1)C(=O)c1ccccc1
inactive: [1] 10.9% | [2] -5.7% | [3] 8.2% | [4] -75.7% | [5] -0.05% | [6] -5.1%

O=C(NC1=NN(Cc2ccccc2)C(=O)C1)c1ccc(S(=O)(=O)F)cc1
inactive: [1] -0.35% | [2] -14.9% | [3] 19.6% | [4] 9.55% | [5] 9.8% | [6] 11.6%

O=S(=O)(c1ccccc1)N1CC1CI (centres undefined)
inactive: [1] 3.45% | [2] 2.7% | [3] 13.9% | [4] 10.6% | [5] 7.9% | [6] 1.75%

O=S(=O)(N=S(CCCl)CCCl)c1ccccc1
inactive: [1] 8.3% | [2] 11.3% | [3] 24.3% | [4] -7.95% | [5] 21.4% | [6] 21.4%

CC(CO)[N+](=O)[O-] (centres undefined)
inactive: [1] 0.75% | [2] 1.15% | [3] -5.05% | [4] -15.2% | [5] 1.5% | [6] 1%

COC[n+]1cccc(C2CCC[N+]2(C)C)c1 (centres undefined)
inactive: [1] 6.35% | [2] 1.25% | [3] 6.8% | [4] 9.9% | [5] 1.8% | [6] 15.5%

CCCC/C=C/C=C/C=C/CCCCCCCC(=O)OCC(COC(=O)CCCCCCC/C=C/C1C=CC(CCCC)C(C(=O)O)C1C(=O)O)OC(=O)CCCCCCC/C=C/C=C/C=C/CCCC (centres undefined) (tested in a mixture with another compound)
inactive: [1] -10.8% | [2] -20.1% | [3] 4.55% | [4] -3.85% | [5] 7.6% | [6] -0.45%

O=C1C(Br)=CC2(C=C1Br)CCN=c1c(O)c3c(c(O)c12)=NC=N3
inactive: [1] 27.3% | [2] 15.7% | [3] 20.5% | [4] 19.1% | [5] 12.7% | [6] -9.4%

[C-]#[O+].[C-]#[O+].[C-]#[O+].[C-]#[O+].[Cr].c1ccc([As](CC[As](c2ccccc2)c2ccccc2)c2ccccc2)cc1
inactive: [1] 22.9% | [2] 21.4% | [3] 8% | [4] 6.65% | [5] 36.2% | [6] 29.1%

CCC(CN)c1ccccc1 (centres undefined)
inactive: [1] 13.6% | [2] -0.85% | [3] 2.75% | [4] 0.65% | [5] -14.4% | [6] -9.4%

CN1C(=O)C[N+]([O-])=C(c2ccccc2)c2cc(Cl)ccc21
inactive: [1] 2.45% | [2] 0.9% | [3] -10.1% | [4] 18.6% | [5] -5.15% | [6] -13.7%

CC(C)(C)c1cc(C=C(C#N)C#N)cc(C(C)(C)C)c1O
inactive: [1] 4.3% | [2] 10.6% | [3] 7.55% | [4] -32.8% | [5] 48.6% | [6] 6.45%

O=C(Cl)C(Br)Cc1ccccc1 (centres undefined)
inactive: [1] 11.9% | [2] -19.4% | [3] 0.95% | [4] 7% | [5] 28.6% | [6] 2.1%

Cn1cc(C(=O)C[n+]2ccccc2)c2ccccc21
inactive: [1] -20.4% | [2] -0.45% | [3] -18.3% | [4] 3.7% | [5] -30.1% | [6] -5.45%

CC(C)(Br)[N+](=O)[O-]
inactive: [1] 9% | [2] -3.55% | [3] 4.45% | [4] 10.2% | [5] 10.8% | [6] 1.8%

CC(=O)C(CN1CCCCC1)C(c1ccccc1)c1c(O)c2ccccc2oc1=O (centres undefined)
inactive: [1] 6.8% | [2] -9% | [3] 9.25% | [4] 26.2% | [5] 33% | [6] 9.55%
